Experimental data published in PubChem BioAssay AID588847 (Broad Institute, 2011).
Results with a measured potency or affinity are listed apart. A number with no mark means an inactive call.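 How the source made its calls: active means compounds lowering luciferase light with a fitted half-maximal dose at most twice the top tested dose; inconclusive means flat fit inhibiting 30 to 70%, or unreliable fit; inactive means the rest.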

Each molecule was assayed against Luciferin 4-monooxygenase (Photuris pensylvanica) (UniProt Q27757) (assay: inhibition of Cell Titer Glo luciferase signal – biochemical, luminescence, cherry-picks, counter-screen for HSF-1 reporter inhibitor project, dose response (AID 588847)). Details: ATP; series mostly up to 26 µM; activity change, negative = inhibition: at the top concentration.
Sequence of Luciferin 4-monooxygenase (Photuris pensylvanica) (Q27757 whole entry, looked up): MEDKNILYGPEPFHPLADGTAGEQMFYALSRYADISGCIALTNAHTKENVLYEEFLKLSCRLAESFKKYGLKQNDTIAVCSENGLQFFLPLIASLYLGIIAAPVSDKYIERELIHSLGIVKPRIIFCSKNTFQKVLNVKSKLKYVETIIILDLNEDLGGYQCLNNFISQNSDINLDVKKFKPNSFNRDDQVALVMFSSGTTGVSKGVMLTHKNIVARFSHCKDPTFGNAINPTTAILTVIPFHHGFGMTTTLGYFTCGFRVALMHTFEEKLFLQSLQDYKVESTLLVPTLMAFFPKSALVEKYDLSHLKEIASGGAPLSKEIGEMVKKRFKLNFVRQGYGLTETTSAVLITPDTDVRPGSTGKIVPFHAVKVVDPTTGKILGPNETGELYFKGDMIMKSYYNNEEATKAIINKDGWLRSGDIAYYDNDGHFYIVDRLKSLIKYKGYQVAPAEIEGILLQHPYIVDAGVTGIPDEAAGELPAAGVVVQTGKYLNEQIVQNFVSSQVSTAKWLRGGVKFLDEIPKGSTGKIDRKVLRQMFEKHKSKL

Row | Compound | activity change, negative = inhibition
1 | COc1cc([C@@H]2c3cc4c(cc3[C@H](O)[C@H]3COC(=O)[C@H]23)OCO4)cc(OC)c1OC | -6.03%
2 | CC(=O)OCC(=O)[C@@]12OC(C)(C)O[C@@H]1CC1C3C[C@H](F)C4=CC(=O)C=CC4(C)[C@@]3(F)C(O)CC12C (stereo partly drawn) | -5.62%
3 | O=C(Nc1ccc(F)cc1F)c1cc2nc3c(c(C(F)(F)F)n2n1)CCCC3 | -7.45%
4 | Cc1nc(SCC(=O)Nc2nc3ccccc3s2)c(C#N)c(C)c1C | -11%
5 | COC(=O)c1ccccc1NC(=O)c1ccc(-c2ccc(Br)cc2)o1 | -19.2%
6 | O=[N+]([O-])c1nn(-c2ccc3c(c2)OCCO3)n(O)c1=Nc1ccccc1 | -5.15%
7 | Cc1ccc(C(=O)Nc2sc(C)c(-c3ccccc3)c2C(N)=O)cc1[N+](=O)[O-] | -12.8%
8 | CC(=O)[C@@]1(O)C(C)CC2C3C=C(C)C4=Cc5c(cnn5-c5ccccc5)C[C@]4(C)C3C(O)C[C@@]21C (stereo partly drawn) | -12.9%
